{
  "source": "the supplement of paper PMC12645437",
  "about": "“Orthogonal IMiD-Degron Pairs Induce Selective Protein Degradation in Cells” (ACS Chemical Biology, 2025)",
  "molecular_target": "T1, CRBN, Q96SW2",
  "T1 chain": "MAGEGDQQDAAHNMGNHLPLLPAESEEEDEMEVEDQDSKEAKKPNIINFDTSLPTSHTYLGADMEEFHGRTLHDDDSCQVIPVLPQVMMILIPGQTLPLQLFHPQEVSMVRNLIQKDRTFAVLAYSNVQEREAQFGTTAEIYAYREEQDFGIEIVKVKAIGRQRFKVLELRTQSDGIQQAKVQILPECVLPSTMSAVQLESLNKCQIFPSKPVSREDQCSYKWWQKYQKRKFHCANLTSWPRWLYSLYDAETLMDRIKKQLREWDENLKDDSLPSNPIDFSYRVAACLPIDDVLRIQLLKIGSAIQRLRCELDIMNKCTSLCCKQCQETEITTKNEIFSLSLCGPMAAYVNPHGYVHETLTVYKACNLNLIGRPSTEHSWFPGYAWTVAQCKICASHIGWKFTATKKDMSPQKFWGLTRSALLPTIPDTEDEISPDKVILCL",
  "test": "log2 fold change of degron read counts, EGFP-low vs EGFP+ sorted cells (limma voom), compound-induced degradation; higher = more compound-induced degradation of the degron-EGFP fusion; degrons are variants of IKZF1/3 zinc finger 2; compound dose not given here",
  "settings": "Jurkat, 18 h",
  "key": {"[1]": {"settings": "compound: compound 19 (5-tert-butyl-thalidomide)"}, "[2]": {"settings": "compound: compound 22 (5-morpholino-thalidomide)"}, "[3]": {"settings": "compound: compound 33 (diphenyl IMiD analogue)"}},
  "note": "Whole data set: some 8,300 sequences, median “log2 fold change of degron read counts, EGFP-low vs EGFP+ sorted cells (limma voom), compound-induced degradation” near -1.1, cut for the highest 2% near 3.2. Only a selection was taken, and the highest values are over-represented in it overall.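 Also: pooled lentiviral library of zinc finger degron-EGFP fusions in mCherry-positive Jurkat cells, FACS-sorted after compound exposure, with degron abundance counted by next-generation sequencing.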",
  "data": [
    {"sequence": "FVCPQCGAFFTQKGNLLRHIKL", "note": "[46F_47V_49P_50Q_52G_53A_54F_55F_67L_, Q9UKT9]", "values": [
      {"measurement": "log2 fold change of degron read counts", "setting": "[1]", "result": -1.99},
      {"measurement": "log2 fold change of degron read counts", "setting": "[2]", "result": -1.44},
      {"measurement": "log2 fold change of degron read counts", "setting": "[3]", "result": -0.515},
      {"measurement": "log2 fold change of degron read counts", "setting": "compound: thalidomide", "result": -0.988}
    ]},
    {"sequence": "FCCPICGHFFTQKGNLLRHIKL", "note": "[46F_47C_49P_50I_52G_53H_54F_55F_67L_, Q9UKT9]", "values": [
      {"measurement": "log2 fold change of degron read counts", "setting": "[1]", "result": -1.42},
      {"measurement": "log2 fold change of degron read counts", "setting": "[2]", "result": -2.1},
      {"measurement": "log2 fold change of degron read counts", "setting": "[3]", "result": -1.42},
      {"measurement": "log2 fold change of degron read counts", "setting": "compound: thalidomide", "result": -1.48}
    ]},
    {"sequence": "FACEICGHNFTQKGNLLRHIKL", "note": "[46F_47A_49E_50I_52G_53H_54N_55F_67L_, Q9UKT9]", "values": [
      {"measurement": "log2 fold change of degron read counts", "setting": "[1]", "result": -2.91},
      {"measurement": "log2 fold change of degron read counts", "setting": "[2]", "result": -3.62},
      {"measurement": "log2 fold change of degron read counts", "setting": "[3]", "result": -3.22},
      {"measurement": "log2 fold change of degron read counts", "setting": "compound: thalidomide", "result": -3.1}
    ]},
    {"sequence": "FECSVCGHHFTQKGNLLRHIKL", "note": "[46F_47E_49S_50V_52G_53H_54H_55F_67L_, Q9UKT9]", "values": [
      {"measurement": "log2 fold change of degron read counts", "setting": "[1]", "result": -3.39},
      {"measurement": "log2 fold change of degron read counts", "setting": "[2]", "result": -3.71},
      {"measurement": "log2 fold change of degron read counts", "setting": "[3]", "result": -3.71},
      {"measurement": "log2 fold change of degron read counts", "setting": "compound: thalidomide", "result": -3.11}
    ]},
    {"sequence": "FRCPICGHVFTQKGNLLRHIKL", "note": "[46F_47R_49P_50I_52G_53H_54V_55F_67L_, Q9UKT9]", "values": [
      {"measurement": "log2 fold change of degron read counts", "setting": "[1]", "result": -2.24},
      {"measurement": "log2 fold change of degron read counts", "setting": "[2]", "result": -2.31},
      {"measurement": "log2 fold change of degron read counts", "setting": "[3]", "result": -0.964},
      {"measurement": "log2 fold change of degron read counts", "setting": "compound: thalidomide", "result": -1.86}
    ]},
    {"sequence": "LACEICGFFCTQKGNLLRHIKL", "note": "[46L_47A_49E_50I_52G_53F_54F_55C_67L_, Q9UKT9]", "values": [
      {"measurement": "log2 fold change of degron read counts", "setting": "[1]", "result": 1.23},
      {"measurement": "log2 fold change of degron read counts", "setting": "[2]", "result": 0.591},
      {"measurement": "log2 fold change of degron read counts", "setting": "[3]", "result": 0.235},
      {"measurement": "log2 fold change of degron read counts", "setting": "compound: thalidomide", "result": 0.329}
    ]},
    {"sequence": "FKCEICGHCFTQKGNLLRHIKL", "note": "[46F_47K_49E_50I_52G_53H_54C_55F_67L_, Q9UKT9]", "values": [
      {"measurement": "log2 fold change of degron read counts", "setting": "[1]", "result": -2.38},
      {"measurement": "log2 fold change of degron read counts", "setting": "[2]", "result": -3.82},
      {"measurement": "log2 fold change of degron read counts", "setting": "[3]", "result": -3.48},
      {"measurement": "log2 fold change of degron read counts", "setting": "compound: thalidomide", "result": -2.98}
    ]},
    {"sequence": "FQCEICGHGFTQKGNLLRHIKL", "note": "[46F_47Q_49E_50I_52G_53H_54G_55F_67L_, Q9UKT9]", "values": [
      {"measurement": "log2 fold change of degron read counts", "setting": "[1]", "result": -3.85},
      {"measurement": "log2 fold change of degron read counts", "setting": "[2]", "result": -4.27},
      {"measurement": "log2 fold change of degron read counts", "setting": "[3]", "result": -2.95},
      {"measurement": "log2 fold change of degron read counts", "setting": "compound: thalidomide", "result": -2.21}
    ]}
  ]
}
